Screens as filed in PubChem.
Y pestis TopoI: inhibitors of Yersinia pestis topoisomerase I | Y. pestis Topo-I cleavage product accumulation, plate reader | activity, % at 10 µM | 360,000 tested, 0.064% active | AID 504884; in the data active = activity above about 50%, passing the limit was not always enough
GDH-TPI inh: counter-screen for M. tuberculosis FBA inhibitors: GDH-TPI coupled enzymes. inhibition, % at 4.8 µM. GDH-TPI coupled enzyme counterscreen, NADH absorbance. 360,000 tested, 1.2% active. AID 588335; in the data active = inhibition above about 30%;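 note: 0% = DMSO wells and 100% = wells lacking the enzyme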
PrP 5UTR inh: inhibition of PrP 5' UTR reporter expression; cell-based PrP 5' UTR mRNA reporter, plate reader; inhibition, % (test concentration not listed); 340,000 tested, 0.35% active; AID 488862; in the data active = inhibition above about 52%; note: 0 = median of the neutral control wells
Mtb FBA inh: inhibits M. tuberculosis FBA enzyme | purified M. tuberculosis FBA, fluorescence read-out | inhibition, % at 1 µM | 360,000 tested, 2.3% active; in the data active = inhibition above about 27%;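 note: 0% = vehicle and 100% = reference inhibitor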
Mtb hypoxia inh: Mtb hypoxia fluorescent reporter inhibition; M. tuberculosis hypoxia-regulated fluorescent reporter, fluorescence; fluorescence inhibition, % (test concentration not listed); 300,000 tested, 0.1% active; in the data active = fluorescence inhibition mostly above about 23%, no sharp cut-off; inactive = mostly below about 17%
PrPC surface inh: reduces human prion protein on the cell surface | P04156 | AID 720596 | inhibition, % at 13.8 µM | 370,000 tested, 0.43% active | cell surface PrPC, TR-FRET read-out; in the data active = inhibition above about 24%; note: 0% = median of the test wells and 100% = reference compound wells
PrPC TRFRET cf: confirmation of inhibitors of cell surface human prion protein; shares compounds with PrPC surface inh; cell surface PrPC level, TR-FRET; inhibition, % at 13.8 µM; 1,500 tested, 65% active; AID 743200; in the data active = inhibition above about 25%
LD9 cytotox: kills or reduces viability of LD9 cells in PrPc counter-screen. AID 743201. shares compounds with PrPC surface inh. LD9 cells cytotoxicity, luminescence viability. inhibition, % at 13.8 µM. 1,500 tested, 29% active; in the data active = inhibition above about 9.5%
An asterisk follows results filed as active; · = no result given. Hits are enriched below; roughly 3.8% of the tested compounds scored in any of these assays.

SMILES	Y pestis TopoI	GDH-TPI inh	PrP 5UTR inh	Mtb FBA inh	Mtb hypoxia inh	PrPC surface inh	PrPC TRFRET cf	LD9 cytotox
O=c1[nH]c(=O)n(Cc2ccco2)c2c1C(C(F)(F)F)(C(F)(F)F)N=C(Cc1ccccc1)N2	2	3	-15	-2	-1	56*	47*	8
COc1ccccc1C=NNC(=O)c1nnn(-c2nonc2N)c1CSC1=NCCS1	·	·	·	·	5	·	·	·
Cc1nn(C)cc1CN(C)C(=O)c1cc(-c2ccccc2)nc2ccc(Br)cc12	23	3	-4	-1	·	68*	81*	6
CCCC(=O)c1ccc(OCc2cn(CC(=O)c3ccc(O)cc3)nn2)cc1	-5	30	-14	2	·	28*	22	-1
O=C(CSc1ncnc2ccccc12)NCCc1ccccc1	9	-3	-25	-5	8	62*	79*	-8
Cc1ccc(-c2csc(NC(=O)c3cccc(C)c3)c2C(=O)O)cc1	-9	6	-25	7	-9	36*	50*	-6
CCOc1ccc(C2=CC(=O)CC(c3ccc(OC)cc3)C2)cc1 (stereo unspecified)	·	·	·	·	13	·	·	·
Cc1ccc2[nH]c3c(NCc4ccccc4)ncnc3c2c1	·	·	·	·	-7	16	·	·
O=C(NCc1ccc(Cl)cc1)c1cccc(NC(=O)c2ccccc2)c1	11	7	-6	-3	-4	32*	27*	-2
Cc1ccc(S(=O)(=O)Nc2ccccc2C(=O)NCC2CCCO2)cc1 (stereo unspecified)	·	·	·	·	7	1	·	·
COc1ccc(C=NNC(=O)COc2ccccc2)c(C(=O)O)c1OC	·	·	·	·	5	·	·	·
COc1ccc(NC(=O)c2cc(-c3cc(Cl)ccc3C)n[nH]2)cc1OC	-2	3	·	-4	·	25*	28*	15*
O=[N+]([O-])c1ccc(-c2nnc3n2CCCCC3)cc1	1	0	-17	-1	-1	-36	·	·
COc1ccc2[nH]c(C(=O)N/N=C/c3ccc(O)cc3O)cc2c1	-19	31*	35	18	·	32*	40*	19*
Cc1ccccc1-c1nnc(SCC(=O)NC2CCCCC2)o1	8	2	-1	2	-1	0	·	·
CN(NC1OC(=O)c2ccccc21)c1ccc(C(F)(F)F)cc1[N+](=O)[O-] (stereo unspecified)	5	4	·	-4	-8	-4	·	·
O=C(N/N=C/c1ccc(O)cc1O)c1ccc(NC(=O)C2CCCCC2)cc1	-9	27	-8	13	·	34*	37*	-5
Cc1ccccc1NCC(=O)NN=Cc1ccc([N+](=O)[O-])s1	·	·	·	·	17	·	·	·
O=C(NCc1ccccc1)C1=CC(c2ccc(Br)cc2)CC(OCCCCO)O1 (stereo unspecified)	·	·	·	·	-4	·	·	·
Cc1ccc(C(=O)c2c3ccccc3[n+]([O-])n2C(C)C(N)=O)cc1 (stereo unspecified)	·	·	·	·	4	·	·	·
CC(CC(=O)NCc1ccc(Cl)cc1)=NNC(=O)COc1ccc(C)cc1Br	·	·	·	·	-4	·	·	·
Cn1nc(C(=O)OCC(=O)NCCc2ccccc2)c2ccccc2c1=O	12	7	-2	2	9	-4	·	·
Cc1ccc(NS(=O)(=O)c2cc(C(=O)NCc3ccccn3)ccc2Cl)cc1C	3	1	-10	4	4	47*	60*	6
CN(c1ccccc1)S(=O)(=O)c1cccc(C(=O)Nc2nccs2)c1	-1	8	-14	4	7	26*	0	4
CC(=NNC(=O)C1(C)CC1(Br)Br)c1cccc(NC(=O)C(C)(C)C)c1 (stereo unspecified)	·	·	·	·	18	·	·	·
SMILES	Y pestis TopoI	GDH-TPI inh	PrP 5UTR inh	Mtb FBA inh	Mtb hypoxia inh	PrPC surface inh	PrPC TRFRET cf	LD9 cytotox
Cc1nnc(NC(=O)CSc2nc(C(C)C)nc3ccccc23)s1	2	2	-16	-3	5	29*	78*	-4
O=C(NCc1ccccc1Cl)C1CCC(CNS(=O)(=O)c2cccc3cccnc23)CC1 (stereo unspecified)	·	·	·	·	·	39*	50*	1
CCCCCCn1c(=O)n2n(c1=O)C[C@]1(OC(=O)Nc3cccs3)CN(S(=O)(=O)c3ccc(C)cc3)C[C@]1(O)C2	2	19	·	5	·	25*	5	0
CCCCC(=O)NC(c1ccccc1)c1ccc2cccnc2c1O (stereo unspecified)	-1	4	21	-1	·	29*	27*	19*
Cc1nn(C)cc1C=NO	·	·	·	·	5	·	·	·
Oc1ccc(CC2CNCCN2CC2CCCCC2)cc1 (stereo unspecified)	·	·	·	·	4	·	·	·
CC(C)CCNC(=O)C(c1ccc(O)cc1)N(Cc1cccs1)C(=O)C1COc2ccccc2O1 (stereo unspecified)	-2	-3	7	2	4	25*	10	3
CC(C)CCN1C(N(C)C)=NCC1C (stereo unspecified)	·	·	·	·	16	·	·	·
CCCC(=O)NC(c1ccc(OC)cc1)c1ccc2cccnc2c1O (stereo unspecified)	9	7	16	-1	-6	27*	26*	32*
CCc1cc2c(=O)c(-c3ccc4c(c3)OCCO4)coc2cc1OS(C)(=O)=O	14	9	-86	-3	10	36*	31*	6
CC(C)(C)c1ccc(S(=O)(=O)Nc2ccc(Cc3ccncc3)cc2)cc1	9	9	-16	-3	-2	28*	44*	7
O=[N+]([O-])c1cccnc1S(=O)(=O)c1ccccc1	-1	2	-15	1	·	38*	-7	98*
Cc1cc(NC(=O)CSc2nc(C(C)C)nc3ccccc23)no1	8	11	-19	0	10	118*	124*	-14
Nc1cc(-c2ccc(Br)cc2)nc2cc(-c3ccccc3)nn12	-7	4	-21	9	0	17	·	·
CC(C)(C)c1ccc(CNc2nc(-c3ccccn3)nnc2-c2ccccc2)cc1	·	·	·	·	·	24*	38*	33*
